# TRPM1 prom inh: inhibitors of MITF-dependent TRPM1 promoter reporter, primary screen, cell-based, SK-MEL-5, single point, luciferase; SK-MEL-5 TRPM1 promoter luciferase, 24 h; inhibition, % at 12.5 µM; hit rate 0.83% among 330,000; AID 488899, 2010;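 active means mean inhibition across replicates of 60% or more, whatever share of single replicates reaches that level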
# HIF-2a inh: HIF-2a reporter inhibitors, primary screen, luminescence, 786-0 RCC cells. inhibition, % at 18.8 µM. hit rate 0.72% among 360,000. 786-0 RCC cells HIF-2a reporter, luciferase luminescence, overnight;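 active means inhibition of the luminescence signal of 40% or more relative to plate controls, in a single-dose primary screen at 18.75 µM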
# Peg3 promoter: Peg3 promoter-driven luciferase inhibitors, primary screen, cell-based, HeLa, luciferase luminescence; inhibition, % at 20 µM; hit rate 1.7% among 360,000; HeLa PEG-Prom luciferase reporter, overnight; AID 588405, 2011;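 active means inhibition of at least 50% at 20 µM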
# KKLEB tox: cytotoxicity in KKLEB CF airway cells, primary screen, cytotoxicity control for CF NF-kB inhibitor project, cell-based, uHTS, fluorescence assay plates; KKLEB CF airway cells viability, ATPlite luminescence, overnight; active compounds read low; cells stimulated with P. aeruginosa culture filtrate; activity change (cytotoxicity), % at 5 µM; hit rate 0.36% among 360,000; AID 602141, 2011;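 active means corrected activity change at or below -50% at 5 µM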
# CF NFkB inh: inhibitors of PAF-induced NF-kB signaling, primary screen, cell-based, GFP fluorescence, uHTS; KKLEB NF-kB-GFP reporter, GFP fluorescence overnight; inhibition, % at 5 µM; hit rate 0.86% among 360,000; AID 588850, 2011;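 active means at least 50% inhibition at 5 µM, scaled per plate between neutral and stimulator controls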;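 further: PAF is a Pseudomonas aeruginosa culture filtrate used as stimulus; plate controls were PAF-stimulated DMSO wells for no effect and unstimulated DMSO wells for full effect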
# CHOP inh: inhibitors of CHOP promoter induction, primary screen, cell-based, unfolded protein response, luciferase reporter; CHO-K1 CHOP-promoter luciferase, tunicamycin-induced, 15-18 h; inhibition, % at 10 µM; hit rate 3.8% among 220,000; AID 2732, 2010;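 active means compounds that reduced the stress-induced luciferase reporter signal by more than about 70% of percent inhibition, limit read from the data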;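 further: 0% = tunicamycin plus vehicle and 100% = wells without tunicamycin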
# An asterisk follows results filed as active; . = not tested or not shown. A selection: hits, their analogues and other compounds. The true share with any hit is near 4.3%.
SMILES,TRPM1 prom inh,HIF-2a inh,Peg3 promoter,KKLEB tox,CF NFkB inh,CHOP inh
O=C(CCCN1C(=O)/C(=C\c2cccs2)SC1=S)Nc1cc([N+](=O)[O-])ccc1O,-10,7,40,-14,53*,.
CC1(C)CCCN(C(=O)c2ccc3c(c2NCCO)C(=O)c2ccccc2C3=O)C1,16,40*,23,-1,-2,36
C=CCNC(=O)c1c(CS(=O)(=O)c2ccccc2)noc1C(=O)NCc1ccccc1,0,-1,8,-13,1,.
COc1ccc(C(=O)Nc2ccc(Cl)c(S(=O)(=O)Nc3ccccc3OC)c2)cc1,28,1,29,-9,11,48
Nc1o[nH]c(=O)c1C1CCCCC1,-14,9,13,-6,10,.
CC(C)(C)OC(=O)NCc1ccc(NC(=O)c2nc[nH]c2C(=O)NCCCCNC(=O)c2[nH]cnc2C(=O)Nc2ccc(CNC(=O)OC(C)(C)C)cc2)cc1,32,1,93*,-34,77*,.
Cc1ccc(Cl)cc1NC(=O)COC(=O)c1ccccc1O,1,19,19,4,2,8
O=C(Nc1ccc(OC(F)(F)F)cc1)Nc1cccc([N+](=O)[O-])c1,53,-166,55*,-65*,66*,106*
CCN(CC(=O)Nc1cc(Cl)ccc1C)C(=O)CCOc1ccccc1C,15,14,27,-6,12,.
CCOC(=O)C1C(c2ccccc2O)NC(=O)NC1(O)C(F)(F)F (configuration not stated),1,17,16,-4,1,.
Oc1ccc(/C=N/N2CCN(C3c4ccccc4-c4ccccc43)CC2)cc1O,2,29,31,2,11,91*
Cc1cccnc1NC(=O)c1cc2ccccc2oc1=O,-13,-85,-64,-7,-1,90*
CNc1cncc(-c2ccc(OCCCN(C)C)nc2)n1,.,-35,-24,4,6,.
CC(=NNC(=S)N1CCN(c2ccccn2)CC1)c1ccccn1,-7,-42,-7,13,-13,.
NNc1ncnc2scc(-c3ccc(Cl)cc3)c12,10,24,-6,-5,-4,17
Cc1ccc(-n2c(-c3ccccc3)c[n+]3c2CCc2ccccc2-3)c(C)c1,76*,1,42,-10,22,32
CCOc1cc(/C=N\NC(N)=O)cc(Br)c1OC(C)C,-1,8,56*,-2,10,12
CC(C)c1cc(C(=O)N2CCN(C(c3ccccc3)c3ccccc3)CC2)no1,0,22,26,1,15,82*
O=C(Nc1nc2n(n1)C(c1ccc(Cl)cc1)CC(c1ccc(Cl)cc1)N2)c1ccco1 (configuration not stated),.,.,.,.,.,81*
Nc1[nH]n2c(=O)cc(-c3ccccc3)nc2c1N=Nc1ccc(S(N)(=O)=O)cc1,8,10,11,-7,-2,4
Cn1c(N/N=C2\CCCc3ccccc32)nc2c1c(=O)n(Cc1ccc(F)cc1)c(=O)n2C,-8,1,-58,-14,14,83*
COc1ccc(/C=C/C(=O)NC(=S)NNC(=O)c2ccco2)cc1,35,-30,11,-8,3,16
COc1cc(OC)cc(C(=O)N[C@H](C(=O)NC2CCCc3ccccc32)C(C)C)c1 (some centres not stated),1,13,27,3,-5,.
Cc1cc(Nc2ccc(Cl)cc2)n(-c2cccc(Cl)c2)n1,13,7,26,10,-12,72*
COc1ccc(-c2cc(=O)c3cc(OC)ccc3o2)cc1,23,-89,-85,-51*,-13,78*
SMILES,TRPM1 prom inh,HIF-2a inh,Peg3 promoter,KKLEB tox,CF NFkB inh,CHOP inh
O=C(NNC(=O)C12CC3CC(CC(C3)C1)C2)c1ccccn1,49,0,60*,-9,23,37
COc1ccc(/C=C2\CCc3ccccc3C2=O)cc1Cn1nc(C)cc1C,13,9,21,-4,1,70*
C#CCn1c(=NC(=O)c2cc(Cl)sc2Cl)sc2cc(S(N)(=O)=O)ccc21,-11,5,-9,6,-13,-26
CC(=O)Oc1ccc(OC(C)=O)c2c1CC1(C)OC1(C)C2 (configuration not stated),.,-2,-5,-18,4,.
CCNc1nc(CN2CCOCC2)nc2sc3c(c12)CCC3,-2,15,8,-1,-10,50
O=c1cc(-c2ccncc2)oc2c1ccc1ccccc12,-1,-13,80*,-12,-13,.
Cc1cccc(Nc2nc(N3CCOCC3)nc(N3CCOCC3)n2)c1,-16,29,7,-14,51*,.
CCCCCn1c(SCC(=O)OCC)nc2cc(C(=O)NCc3ccco3)ccc2c1=O,2,2,19,-9,2,73*
COc1cc(OC)c2c(-c3ccccc3)cc(=O)oc2c1C(CCN1CCCCC1)c1ccc(N(C)C)cc1 (configuration not stated),33,12,65*,-6,37,0
Cc1nnc(-c2cccc(Br)c2)c2cn(-c3cccc(Br)c3)nc12,3,10,2,-3,-82,75*
Cc1ccc(C(=O)C[n+]2cc(Br)cc(Br)c2)cc1[N+](=O)[O-],1,1,4,-1,0,-4
COc1cccc(/C=C2/SC(=S)N(CCCC(=O)Nc3ccc(O)cc3)C2=O)c1,-9,20,99*,-16,21,.
CCN(CC)S(=O)(=O)c1ccc2c(c1)C(=NO)c1cc(S(=O)(=O)N(CC)CC)ccc1-2,28,38,51*,-44,43,-22
COc1ccc2ccccc2c1-c1sc(Nc2ccccc2)n[n+]1-c1ccc(F)cc1,5,-6,87*,-14,17,.
O=C(CC[C@H]1O[C@@H](n2ccc(=O)[nH]c2=O)[C@H](O)[C@@H]1O)N[C@H](Cc1ccccc1)C(=O)NCC1CCCO1 (some centres not stated),.,4,13,9,4,.
CC1(c2ccc([N+](=O)[O-])cc2)CC(C)(C)N(C(=O)c2ccccc2)c2ccccc21 (configuration not stated),.,.,.,.,.,81*
O=C(C1CCCN1C(=O)c1cccs1)N1CCN(S(=O)(=O)c2ccc(F)cc2)CC1 (configuration not stated),-1,7,-1,5,-20,.
OC(c1ccccc1)(c1nc(-c2ccccc2)cs1)C(F)(F)F (configuration not stated),.,14,7,10,-5,.

# Bioassay records from PubChem BioAssay.
